# Test results published in PubChem BioAssay AID1508600 (Functional Genomics Laboratory (NCATS/FGL), 2020).
# Hit rate of the full screen: of about 53,000 sequences, about 3,700 (7%) were called active.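 Rule for the calls: active = gene knockdowns whose robust z-score for IL-1 alpha signal is at least 2 or at most -2, so actives lie on both sides; inactive = the rest.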 The entries come from a sample that favours actives as a whole.
# Assay: Components of the Cytosolic LPS Sensing Pathway: Gene Identification via Genome-wide siRNA Screen;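 note: robust z of the log signal after scaling to non-targeting control siRNA wells of the plate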
# Details: RAW264.7 macrophages, IL-1a HTRF, actives lie on both sides, screened at 100 nM (by protocol), cells primed 5 h with Pam3CSK4 first
# How it was run: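 Using IL-1a HTRF as read-out, the screen measured release from RAW264.7 cells after 48h siRNA knockdown (100 nM), 5 h Pam3CSK4 priming and 24 h cytosolic LipidA. Values were expressed relative to negative-control wells as robust z-scores.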
row,Sequence,z-score
1,AUGGUAUACUAUUAUGCUGTT against Mup20,1.62 (inactive)
2,GGCUAAUAGACUUAUUAGGTT against Cdip1,0.45 (inactive)
3,GGAAUGUCGAAUUGAUUGUTT against Klrb1b,0.524 (inactive)
4,GCUAAUUCAUGAAUUGAUGTT against Ofd1,1.01 (inactive)
5,CCCUGUCUUUCCUAGGCCATT against Mcat,-3.3 (active)
6,GGCCAGUCAAGGUUGGAUUTT against Gpr152,-0.32 (inactive)
7,GGAUCAGUGCCUUUGGCUATT against Rhoc,-1.75 (inactive)
8,GGACUUCUCUGUGAAGAUGTT against Ctsf,-0.129 (inactive)
9,GCAAUGUUAUUUUCACCAGTT against Slc3a1,0.61 (inactive)
10,GGACUCCUACAUGAUUGCUTT against Slc52a2,-0.362 (inactive)
11,GGAGAGGAGACACAUCAGUTT against Gnpat,-0.067 (inactive)
12,GGCACUUCUUGGACAUCAUTT against Sfxn5,-0.019 (inactive)
13,GGUGGUCCAGAAUUUUGCATT against Cotl1,0.386 (inactive)
14,GGAAUGGGAUAGAUUUGUUTT against Ung,2.51 (active)
15,GCUCUUUCUAGCUUAUGAUTT against Chmp1b,-0.464 (inactive)
16,GGAUUUUGCACUAUAACAATT against Zmat3,3.83 (active)
17,CCCAUUAGAUGCUGAAUAUTT against Stmn1,0.139 (inactive)
18,GCACGACACUCUGUGCAUCTT against Kyat3,0.6 (inactive)
19,GGGUCCCUAAGCAUGUUCCTT against Slfn10-ps,0.618 (inactive)
20,GCUUGAUCGAAGAAAGACATT against Tdrd3,0.709 (inactive)
21,GGAUCGUGAGCUUCUAUUATT against Gask1a,0.434 (inactive)
22,GGGAAUGAAAUGUUCUUCGTT against Ttl,-0.121 (inactive)
23,GCACAAGAAAUCGAAUAUGTT against Acr,-0.00119 (inactive)
24,GCUUCACAGAAGCUUUGUGTT against Ccl4,-0.156 (inactive)
25,CCAUUCUCAGGCAAAUACUTT against Pid1,2.11 (active)
26,CCACUUACAUGUCAGAUUATT against Slc30a6,1.09 (inactive)
27,GGGUUUUGAGAUGUAAUGATT against Marchf8,0.0734 (inactive)

row,Sequence,z-score
1,GGAAAGAGCAAACAGUUCCTT against Il1f6,-2.09 (active)
2,CCAUUCCAAAGGUAUUAGCTT against Olfr619,-0.244 (inactive)
3,CCAAGCAUAUGUGGUUGUUTT against Gpbp1l1,-2.01 (active)
4,GGAUAUCAAAGACAAAGCATT against Vps53,-2.58 (active)
5,CCACAAUCAUUAACAAGCUTT against Arl6,0.389 (inactive)
6,GGCUGUGGUAGAAAAGCUGTT against Hspg2,-1.65 (inactive)
7,GGAAGGUCUUCGAGAUUUUTT against Gpr75,4.56 (active)
8,GGCUUUGAUUAUGUUCCCATT against Fcer2a,-0.188 (inactive)
9,GCCAUGUGAUCGAAUCCAGTT against Clip2,-0.0773 (inactive)
10,CCAUGUGUAAAGGGAGAAATT against Nxph2,0.893 (inactive)
11,GGAGCAUUUUCCAGUUGAGTT against Mrps35,2.41 (active)
12,GGUAUAUUGCCAUAUGUAATT against Olfr731,-0.174 (inactive)
13,GGCAUUGACGAGGAUGACCTT against Supt3,2.74 (active)
14,UUGACUCACCUUCCGAGGUTT against Lce1a1,0.0827 (inactive)
15,GCUUCCUCUUAUCAUAUAATT against Rgs13,-0.119 (inactive)
16,GCGGAUUGUCUUCCUAGACTT against Smg9,-1.14 (inactive)
17,GCCAGUGUGACAUUUGGUATT against Eed,0.651 (inactive)
18,GCGAGAAUUCUCUUCCAAUTT against Gsx2,2.33 (active)
19,GCCACAAUGUCCAAAAUUATT against Rab6a,-0.271 (inactive)
20,CCGUGAAAAAAUUAAACAGTT against Slk,0.338 (inactive)
21,GGAGACAUAUGAAGAGAUATT against Lsm3,-0.702 (inactive)
22,CCAAGAUGCACAGUGAUAATT against Pknox2,-0.925 (inactive)
23,CCAUUAAAAACCCAGAGGATT against Lyve1,0.0705 (inactive)
24,GGAAGAAGGAACAUGAUCUTT against Mrpl52,-0.928 (inactive)
25,GGUUUCGAACUGAUGAAGCTT against Nemf,0.284 (inactive)
26,GGAGAUCAGCAGUUCAUUUTT against Csprs,-1.66 (inactive)
